Data on 32 compounds can be found in the supplement of paper PMC13380429.

Structures are written as SMILES.

The subject of assay [1] is Vero E6 infected with SARS-CoV-2. In words: morphology score (similarity to uninfected cells); higher = more like uninfected cells. Conditions: 24 h.
For assay [2] the test system is unchanged. Description: SARS-CoV-2 infection rate relative to infected DMSO; higher = more infection, active = 60 or less. Conditions: 24 h.
Assay [3] shares this test system. Description: inhibition of SARS-CoV-2 cytopathic effect; higher = more antiviral protection, active = above 15. Conditions: 48 h. (Cytopathic effects are the visible damage that an infection or toxin causes in cultured cells.)

As for `C#C[C@]1(O)CC[C@H]2[C@@H]3CCc4cc(OC5CCCC5)ccc4[C@H]3CC[C@@]21C` [quinestrol] (10 µM), in assay [1], the morphology score was -0.0318. Further, the SARS-CoV-2 infection rate in assay [2] was 102% (inactive).

Take `CC(C)(S)C(N)C(=O)O` (stereo in doubt) [penicillamine-(racemic)] (10 µM): the morphology score in assay [1] came to 0.0971. Also, in assay [2], the SARS-CoV-2 infection rate was 100% (inactive).

As to `Cc1ccccc1C(C(=O)NC1CCCCC1)N(C(=O)Cn1ccnc1C)c1cccc(F)c1` (stereo not given) (10 µM), the morphology score in assay [1] was 0.177. In assay [2], the SARS-CoV-2 infection rate was 108% (inactive).

Consider `COc1cc2c(NC3CCN(C4CCCCC4)CC3)nc(N3CCCN(C(C)C)CC3)nc2cc1OCCCN1CCCCC1` (10 µM), for which, in assay [1], the morphology score worked out at 0.458. Also, the SARS-CoV-2 infection rate in assay [2] is 52% (active).

In assay [1], `CNC(=O)c1ccc(C)c(-n2c(C)cc(OCc3ccc(F)cc3F)c(Br)c2=O)c1` (0.833333 µM) registered a morphology score of -0.158. In addition, the SARS-CoV-2 infection rate in assay [2] was 116% (inactive).

Turning to `COc1cc(OC)c(/C=C/S(=O)(=O)Cc2ccc(OC)c(OP(=O)(O)O)c2)c(OC)c1` [briciclib] (0.833333 µM), the morphology score in assay [1] was -0.0884. Moreover, in assay [2], the SARS-CoV-2 infection rate was 92% (inactive).

As for `CC(=O)C1=C(O)C=C2Oc3c(C(C)=O)c(O)c(C)c(O)c3C2(C)C1=O` (stereo not drawn) [usniacin-(+)] (10 µM), the morphology score in assay [1] is 0.117. The SARS-CoV-2 infection rate in assay [2] is 108% (inactive).

For `Cn1ncc2c(N3CCOCC3)nc(-c3cccc(O)c3)nc21` (10 µM), the morphology score in assay [1] was -0.103. In addition, in assay [2], the SARS-CoV-2 infection rate is 114% (inactive).

In assay [1], `O=C(O)Cc1cccc2c(=O)cc(-c3ccccc3)oc12` [mitoflaxone] (10 µM) returned a morphology score of 0.0177. The SARS-CoV-2 infection rate in assay [2] was 106% (inactive).

As for `CN1CC[C@@H]2CN3CCc4cccc(c43)[C@@H]2C1` (10 µM), the morphology score in assay [1] is -0.0541. In addition, the SARS-CoV-2 infection rate in assay [2] was 108% (inactive).

Compound `CC(O)(C(=O)Nc1ccc(S(=O)(=O)c2ccccc2)cc1)C(F)(F)F` (stereo not given) (10 µM) yielded a morphology score in assay [1] of 0.347. Besides, the SARS-CoV-2 infection rate in assay [2] was 78% (inactive).

For `COc1cc(OC)c(/C=C2/C(=O)Nc3ccccc32)c(OC)c1` (10 µM), the morphology score in assay [1] was -0.0269. In addition, the SARS-CoV-2 infection rate in assay [2] was 96.5% (inactive).

`c1cnc(NCc2ccc(CNc3ncccn3)cc2)nc1` (10 µM) showed a morphology score in assay [1] of 0.18. Also, the SARS-CoV-2 infection rate in assay [2] was 112% (inactive).

`O=C(NNc1ccccc1)c1ccncc1` [plurisin-1] (10 µM) came in with a morphology score in assay [1] of -0.14. The SARS-CoV-2 infection rate in assay [2] is 108% (inactive).

With `CO[C@H]1C[C@H](O[C@@H]2/C(C)=C/C[C@@H]3C[C@@H](C[C@]4(CC[C@H](C)[C@@H](C5CCCCC5)O4)O3)OC(=O)[C@@H]3C=C(C)/C(=N/O)[C@H]4OC/C(=C\C=C\[C@@H]2C)[C@]43O)O[C@@H](C)[C@@H]1O` [selamectin] (10 µM), in assay [1], the morphology score came out at 0.602. The SARS-CoV-2 infection rate in assay [2] is 71% (inactive).

As for `Cc1cccc(C)c1NC(=O)CC12CCCN1CCC2` [pilsicainide] (10 µM), the morphology score in assay [1] was -0.223. Further, the SARS-CoV-2 infection rate in assay [2] is 115% (inactive).

`Nc1cccc2c(=O)[nH][nH]c(=O)c12` [monosodium-alpha-luminol] (10 µM) registered a morphology score in assay [1] of 0.000532. Also, the SARS-CoV-2 infection rate in assay [2] was 104% (inactive).

Take `CCCCCCCCCCCCCCCC[N+](C)(C)C` [cetrimonium] (0.833333 µM): the morphology score in assay [1] was -0.199. For the same compound, in assay [2], the SARS-CoV-2 infection rate was 114% (inactive).

In assay [1], `Cc1nccn1CC1CCc2c(c3ccccc3n2C)C1=O` (stereo not given) [ondansetron] (10 µM) returned a morphology score of 0.253. Besides, the SARS-CoV-2 infection rate in assay [2] is 90% (inactive).

`CO/N=C(\C(=O)N[C@@H]1C(=O)N2C(C(=O)O)=C(CSc3nc(=O)c(O)nn3C)CS[C@H]12)c1csc(N)n1` [ceftriaxone] (10 µM): the morphology score in assay [1] is -0.108. Besides, the SARS-CoV-2 infection rate in assay [2] was 112% (inactive).

Take `CCc1cccc2c3c([nH]c12)C(CC)(CC(=O)O)OCC3` (stereo not given) [etodolac] (10 µM): the morphology score in assay [1] is -0.0116. For the same compound, the SARS-CoV-2 infection rate in assay [2] was 115% (inactive).

`Cc1n[nH]c(C)c1Cc1sc2c(c1C(=O)N1C[C@H](O)CO1)c(=O)n(C)c(=O)n2CC(C)C` (10 µM): in assay [1], the morphology score came out at 0.0657. In addition, in assay [2], the SARS-CoV-2 infection rate is 106% (inactive).

For the compound `CCCNC(C)(C)COC(=O)c1ccccc1` [meprylcaine] (10 µM), the morphology score in assay [1] was determined as 0.0721. Besides, the SARS-CoV-2 infection rate in assay [2] is 102% (inactive).

Regarding `CCOCc1nc2c(N)nc3ccccc3c2n1CC(C)(C)O` [resiquimod] (10 µM), the morphology score in assay [1] was found to be 0.0727. Further, in assay [2], the SARS-CoV-2 infection rate is 113% (inactive).

`Clc1ccc(C(Cn2ccnc2)OCc2c(Cl)cccc2Cl)c(Cl)c1` (stereo not given) [isoconazole] (10 µM): in assay [1], the morphology score stood at 0.222. Further, the SARS-CoV-2 infection rate in assay [2] was 104% (inactive).

`CC1(C)O[C@@H]2[C@@H](CO[C@@]3(COS(N)(=O)=O)OC(C)(C)O[C@@H]23)O1` [topiramate]: the “inhibition of SARS-CoV-2 cytopathic effect” value (“inhibition” for short) in assay [3] (1 nM) was -1.19% (inactive); in assay [3] (8.33 nM) it was 1.71% (inactive); in assay [3] (100 nM) it was -2.21% (inactive); in assay [3] (833.33 nM) it was 0.74% (inactive); in assay [3] (10000 nM), -0.18% (inactive).

Compound `NC(=O)CC[C@H](N)C(=O)O` [L-glutamine] (10 µM) yielded a morphology score in assay [1] of 0.278. For the same compound, in assay [2], the SARS-CoV-2 infection rate was 94% (inactive).

Consider `N=C1N[C@H]2[C@H](CS[C@H]2CCCCC(=O)O)N1` [2-iminobiotin], for which the “inhibition” value is -0.5% (inactive) in assay [3] (1 nM); 1.48% (inactive) in assay [3] (8.33 nM); -1.14% (inactive) in assay [3] (100 nM); -2.01% (inactive) in assay [3] (833.33 nM); -2.17% (inactive) in assay [3] (10000 nM).

As to `CC(=O)[O][Hg][c]1ccccc1` [phenylmercuric-acetate], the “inhibition” value is -1.11% (inactive) in assay [3] (1 nM), -1.71% (inactive) in assay [3] (8.33 nM) and -0.22% (inactive) in assay [3] (100 nM).

With `NCCC(=O)N[C@@H](Cc1c[nH]cn1)C(=O)O` [carnosine], the “inhibition” value was -0.87% (inactive) in assay [3] (1 nM); -1.74% (inactive) in assay [3] (8.33 nM); -2.85% (inactive) in assay [3] (100 nM); -2.56% (inactive) in assay [3] (833.33 nM); -17.4% (inactive) in assay [3] (10000 nM).

`O=c1[nH]c2cc(Cl)ccc2c(O)c1-c1cccc(Oc2ccccc2)c1`: the “inhibition” value is 1.74% (inactive) in assay [3] (1 nM), 0.53% (inactive) in assay [3] (8.33 nM) and 2.73% (inactive) in assay [3] (100 nM).

The compound `O=c1oc2cc(O)ccc2s1` [tioxolone] (10 µM) showed a morphology score in assay [1] of 0.0494. Also, the SARS-CoV-2 infection rate in assay [2] is 104% (inactive).
